Consider four sequences from publication PMC11006913.

Changes are numbered by the printed parent chain.

Common to all, as to experiment: PBM; 200 nM protein, PBS
Details in all cases: dsDNA, one strand shown

Assay [1] has as its target SHOX (Homo sapiens, UniProt O15266 103-189).
For assay [2], the target named is HOXA4 (Homo sapiens, UniProt Q00056 201-287, W262R).
The target in assay [3] is HOXB6 (Homo sapiens, UniProt P17509 132-218, K202E).
Assay [4] has as its target HOXA4 (Homo sapiens, UniProt Q00056 201-287, R217L).
Assay [5] has as its target SHOX (Homo sapiens, UniProt O15266 103-189, R173C).
For assay [6], the target named is HOXA4 (Homo sapiens, UniProt Q00056 201-287).
Assay [7] concerns the target HOXA4 (Homo sapiens, UniProt Q00056 201-287, W262F).
For assay [8], the target named is HOXB6 (Homo sapiens, UniProt P17509 132-218).
The target of assay [9] is T1, SIX6 (Homo sapiens, UniProt O95475 114-200, L167I).
T1 sequence: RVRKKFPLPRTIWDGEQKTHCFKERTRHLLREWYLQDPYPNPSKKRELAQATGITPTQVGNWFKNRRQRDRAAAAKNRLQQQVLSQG

Assay [10] has as its target T2, SIX6 (Homo sapiens, UniProt O95475 114-200, L143V).
T2 sequence: T1 sequence with L30V, I54L

The target of assay [11] is T3, SIX6 (Homo sapiens, UniProt O95475 114-200, H141N).
T3 sequence: T1 sequence with H28N, I54L

The target in assay [12] is T4, SIX6 (Homo sapiens, UniProt O95475 114-200, T165P).
T4 sequence: T1 sequence with T52P, I54L

Assay [13] addresses T5, SIX6 (Homo sapiens, UniProt O95475 114-200, L167M).
T5 sequence: T1 sequence with I54M

The target of assay [14] is T6, SIX6 (Homo sapiens, UniProt O95475 114-200, L143M).
T6 sequence: T1 sequence with L30M, I54L

Assay [15] addresses T7, SIX6 (Homo sapiens, UniProt O95475 114-200, L143I).
T7 sequence: T1 sequence with L30I, I54L

The target in assay [16] is T8, SIX6 (Homo sapiens, UniProt O95475 114-200, T165G).
T8 sequence: T1 sequence with T52G, I54L

Assay [17] deals with T9, SIX6 (Homo sapiens, UniProt O95475 114-200, T139Q).
T9 sequence: T1 sequence with T26Q, I54L

The target of assay [18] is T10, SIX6 (Homo sapiens, UniProt O95475 114-200, T165A).
T10 sequence: T1 sequence with T52A, I54L

Assay [19] concerns the target T11, SIX6 (Homo sapiens, UniProt O95475 114-200, L167V).
T11 sequence: T1 sequence with I54V

Assay [20] has as its target T12, SIX6 (Homo sapiens, UniProt O95475 114-200).
T12 sequence: T1 sequence with I54L

The target in assay [21] is T13, SIX6 (Homo sapiens, UniProt O95475 114-200, T165I).
T13 sequence: T1 sequence with T52I, I54L

The target of assay [22] is T14, VENTX (Homo sapiens, UniProt O95231 78-163, R121Q).
T14 sequence: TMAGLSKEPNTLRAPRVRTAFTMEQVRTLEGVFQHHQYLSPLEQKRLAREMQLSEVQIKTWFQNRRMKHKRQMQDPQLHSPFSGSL

In assay [23] the target is HOXB9 (Homo sapiens, UniProt P17482 171-250, T197M).
Assay [24] concerns the target T15, VENTX (Homo sapiens, UniProt O95231 78-163).
T15 sequence: T14 sequence with Q44R

The target of assay [25] is HOXA7 (Homo sapiens, UniProt P31268 116-202).
In assay [26] the target is T16, VENTX (Homo sapiens, UniProt O95231 78-163, Y115F).
T16 sequence: T14 sequence with Y38F, Q44R

The target of assay [27] is HOXA2 (Homo sapiens, UniProt O43364 129-215, R185T).
Assay [28] has as its target HOXB9 (Homo sapiens, UniProt P17482 171-250).
The target of assay [29] is ALX3 (Homo sapiens, UniProt O95076 139-225, N203Q).
Assay [30] concerns the target HOXD13 (Homo sapiens, UniProt P35453 263-343, T313R).
Assay [31] concerns the target HOXA2 (Homo sapiens, UniProt O43364 129-215, R185K).
Assay [32] addresses HOXD13 (Homo sapiens, UniProt P35453 263-343).
Assay [33] addresses ALX3 (Homo sapiens, UniProt O95076 139-225).
Assay [34] deals with VAX1 (Homo sapiens, UniProt Q5SQQ9 86-172).
For assay [35], the target named is ALX3 (Homo sapiens, UniProt O95076 139-225, L168Q).
Assay [36] has as its target HOXD13 (Homo sapiens, UniProt P35453 263-343, T313A).
Assay [37] deals with HOXB9 (Homo sapiens, UniProt P17482 171-250, R186Q).
The target in assay [38] is ALX3 (Homo sapiens, UniProt O95076 139-225, L168V).
For assay [39], the target named is VAX1 (Homo sapiens, UniProt Q5SQQ9 86-172, T142I).
For assay [40], the target named is HOXA2 (Homo sapiens, UniProt O43364 129-215, Y150S).
Assay [41] deals with HOXA7 (Homo sapiens, UniProt P31268 116-202, W177C).
Assay [42] deals with ALX3 (Homo sapiens, UniProt O95076 139-225, N203S).
For assay [43], the target named is HOXA2 (Homo sapiens, UniProt O43364 129-215).
Assay [44] deals with VAX1 (Homo sapiens, UniProt Q5SQQ9 86-172, K157R).
Chain of VAX1 (Homo sapiens, UniProt Q5SQQ9 86-172, K157R) (Q5SQQ9 86-172 K157R): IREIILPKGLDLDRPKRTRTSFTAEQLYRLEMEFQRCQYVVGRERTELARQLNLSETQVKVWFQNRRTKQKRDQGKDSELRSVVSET

Chain of SHOX (Homo sapiens, UniProt O15266 103-189) (O15266 103-189): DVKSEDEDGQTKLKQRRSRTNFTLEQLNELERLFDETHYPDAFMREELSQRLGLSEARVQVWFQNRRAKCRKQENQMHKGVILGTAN
Chain of SHOX (Homo sapiens, UniProt O15266 103-189, R173C) (O15266 103-189 R173C): as the sequence (O15266 103-189) above, with R71C counted along it
Chain of HOXD13 (Homo sapiens, UniProt P35453 263-343, T313R) (P35453 263-343 T313R): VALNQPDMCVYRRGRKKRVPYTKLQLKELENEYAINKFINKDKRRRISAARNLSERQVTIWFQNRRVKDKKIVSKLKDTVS
Chain of ALX3 (Homo sapiens, UniProt O95076 139-225, L168Q) (O95076 139-225 L168Q): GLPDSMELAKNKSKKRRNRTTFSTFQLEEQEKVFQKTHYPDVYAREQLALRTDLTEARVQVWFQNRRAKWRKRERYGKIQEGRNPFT
Chain of HOXA7 (Homo sapiens, UniProt P31268 116-202, W177C) (P31268 116-202 W177C): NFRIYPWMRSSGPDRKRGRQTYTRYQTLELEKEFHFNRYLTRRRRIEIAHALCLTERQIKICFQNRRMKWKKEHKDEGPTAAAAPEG
Chain of ALX3 (Homo sapiens, UniProt O95076 139-225, N203S) (O95076 139-225 N203S): as the sequence (O95076 139-225 L168Q) above, with Q30L, N65S counted along it
Chain of ALX3 (Homo sapiens, UniProt O95076 139-225, N203Q) (O95076 139-225 N203Q): as the sequence (O95076 139-225 L168Q) above, with Q30L, N65Q counted along it
Chain of ALX3 (Homo sapiens, UniProt O95076 139-225, L168V) (O95076 139-225 L168V): as the sequence (O95076 139-225 L168Q) above, with Q30V counted along it
Chain of HOXD13 (Homo sapiens, UniProt P35453 263-343) (P35453 263-343): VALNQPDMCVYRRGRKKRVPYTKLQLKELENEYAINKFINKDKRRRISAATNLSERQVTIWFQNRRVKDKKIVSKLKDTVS
Chain of HOXA7 (Homo sapiens, UniProt P31268 116-202) (P31268 116-202): as the sequence (P31268 116-202 W177C) above, with C62W counted along it
Chain of HOXD13 (Homo sapiens, UniProt P35453 263-343, T313A) (P35453 263-343 T313A): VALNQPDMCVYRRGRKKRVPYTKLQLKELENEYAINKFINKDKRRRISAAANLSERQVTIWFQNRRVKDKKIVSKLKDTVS
Chain of ALX3 (Homo sapiens, UniProt O95076 139-225) (O95076 139-225): as the sequence (O95076 139-225 L168Q) above, with Q30L counted along it
Chain of HOXB9 (Homo sapiens, UniProt P17482 171-250, R186Q) (P17482 171-250 R186Q): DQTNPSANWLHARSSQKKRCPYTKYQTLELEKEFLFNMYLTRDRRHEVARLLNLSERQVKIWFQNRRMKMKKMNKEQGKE
Chain of HOXA2 (Homo sapiens, UniProt O43364 129-215, Y150S) (O43364 129-215 Y150S): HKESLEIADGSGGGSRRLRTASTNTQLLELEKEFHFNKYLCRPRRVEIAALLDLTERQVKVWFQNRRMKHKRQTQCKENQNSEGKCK
Chain of HOXA4 (Homo sapiens, UniProt Q00056 201-287) (Q00056 201-287): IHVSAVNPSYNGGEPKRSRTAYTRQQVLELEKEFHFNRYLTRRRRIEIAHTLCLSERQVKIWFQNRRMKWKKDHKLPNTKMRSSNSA
Chain of HOXB6 (Homo sapiens, UniProt P17509 132-218, K202E) (P17509 132-218 K202E): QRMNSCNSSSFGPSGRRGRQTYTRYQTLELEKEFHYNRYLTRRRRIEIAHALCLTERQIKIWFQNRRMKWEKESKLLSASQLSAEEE
Chain of VAX1 (Homo sapiens, UniProt Q5SQQ9 86-172, T142I) (Q5SQQ9 86-172 T142I): as the sequence (Q5SQQ9 86-172 K157R) above, with T57I, R72K counted along it
Chain of HOXA2 (Homo sapiens, UniProt O43364 129-215, R185K) (O43364 129-215 R185K): as the sequence (O43364 129-215 Y150S) above, with S22Y, R57K counted along it
Chain of HOXB9 (Homo sapiens, UniProt P17482 171-250, T197M) (P17482 171-250 T197M): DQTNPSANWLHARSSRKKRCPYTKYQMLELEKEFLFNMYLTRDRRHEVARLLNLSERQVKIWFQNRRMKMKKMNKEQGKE
Chain of HOXB6 (Homo sapiens, UniProt P17509 132-218) (P17509 132-218): as the sequence (P17509 132-218 K202E) above, with E71K counted along it
Chain of HOXA4 (Homo sapiens, UniProt Q00056 201-287, R217L) (Q00056 201-287 R217L): as the sequence (Q00056 201-287) above, with R17L counted along it
Chain of HOXA4 (Homo sapiens, UniProt Q00056 201-287, W262F) (Q00056 201-287 W262F): as the sequence (Q00056 201-287) above, with W62F counted along it
Chain of HOXB9 (Homo sapiens, UniProt P17482 171-250) (P17482 171-250): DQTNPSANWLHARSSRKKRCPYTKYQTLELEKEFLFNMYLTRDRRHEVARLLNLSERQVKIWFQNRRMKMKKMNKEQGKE
Chain of HOXA2 (Homo sapiens, UniProt O43364 129-215) (O43364 129-215): as the sequence (O43364 129-215 Y150S) above, with S22Y counted along it
Chain of HOXA2 (Homo sapiens, UniProt O43364 129-215, R185T) (O43364 129-215 R185T): as the sequence (O43364 129-215 Y150S) above, with S22Y, R57T counted along it
Chain of HOXA4 (Homo sapiens, UniProt Q00056 201-287, W262R) (Q00056 201-287 W262R): as the sequence (Q00056 201-287) above, with W62R counted along it
Chain of VAX1 (Homo sapiens, UniProt Q5SQQ9 86-172) (Q5SQQ9 86-172): as the sequence (Q5SQQ9 86-172 K157R) above, with R72K counted along it

Consider CAGGGAGG, for which the binding signal with SHOX [1] was 6.88 upbm affinity estimate (log intensity, higher = more binding, comparable within an allelic series); with HOXA4 [2], 9.65 upbm affinity estimate (log intensity, higher = more binding, comparable within an allelic series); in the assay with HOXB6 [3], 8.81 upbm affinity estimate (log intensity, higher = more binding, comparable within an allelic series); with HOXA4 [4], 9.79 upbm affinity estimate (log intensity, higher = more binding, comparable within an allelic series); with SHOX [5], 7 upbm affinity estimate (log intensity, higher = more binding, comparable within an allelic series); with HOXA4 [6], 9.91 upbm affinity estimate (log intensity, higher = more binding, comparable within an allelic series). The binding signal was 9.86 upbm affinity estimate (log intensity, higher = more binding, comparable within an allelic series) in the assay with HOXA4 [7] and 8.85 upbm affinity estimate (log intensity, higher = more binding, comparable within an allelic series) in the assay with HOXB6 [8].

Turning to CGACCGCC, the binding signal was 7.14 upbm affinity estimate (log intensity, higher = more binding, comparable within an allelic series) with SHOX [1]; 8.99 upbm affinity estimate (log intensity, higher = more binding, comparable within an allelic series) in the assay with SIX6 [9]; 8.82 upbm affinity estimate (log intensity, higher = more binding, comparable within an allelic series) in the assay with SIX6 [10]; 8.95 upbm affinity estimate (log intensity, higher = more binding, comparable within an allelic series) with SIX6 [11]; 8.87 upbm affinity estimate (log intensity, higher = more binding, comparable within an allelic series) with SIX6 [12]; 9.03 upbm affinity estimate (log intensity, higher = more binding, comparable within an allelic series) with SIX6 [13]. Moreover, the binding signal is 8.84 upbm affinity estimate (log intensity, higher = more binding, comparable within an allelic series) in the assay with SIX6 [14]; 8.91 upbm affinity estimate (log intensity, higher = more binding, comparable within an allelic series) in the assay with SIX6 [15]; 9.05 upbm affinity estimate (log intensity, higher = more binding, comparable within an allelic series) with SIX6 [16]; 8.92 upbm affinity estimate (log intensity, higher = more binding, comparable within an allelic series) with SIX6 [17]; 8.95 upbm affinity estimate (log intensity, higher = more binding, comparable within an allelic series) in the assay with SIX6 [18]; 7.26 upbm affinity estimate (log intensity, higher = more binding, comparable within an allelic series) with SHOX [5]. Also, the binding signal with SIX6 [19] is 8.84 upbm affinity estimate (log intensity, higher = more binding, comparable within an allelic series); in the assay with SIX6 [20], 8.95 upbm affinity estimate (log intensity, higher = more binding, comparable within an allelic series); with SIX6 [21] it was 9.02 upbm affinity estimate (log intensity, higher = more binding, comparable within an allelic series).

On to CCCACGGC, for which the binding signal with SHOX [1] is 6.91 upbm affinity estimate (log intensity, higher = more binding, comparable within an allelic series); with VENTX [22] it was 7.88 upbm affinity estimate (log intensity, higher = more binding, comparable within an allelic series); with HOXB9 [23], 8.38 upbm affinity estimate (log intensity, higher = more binding, comparable within an allelic series); with VENTX [24] it was 7.71 upbm affinity estimate (log intensity, higher = more binding, comparable within an allelic series); in the assay with HOXA7 [25], 8.48 upbm affinity estimate (log intensity, higher = more binding, comparable within an allelic series); in the assay with VENTX [26], 7.87 upbm affinity estimate (log intensity, higher = more binding, comparable within an allelic series). Further, the binding signal was 7.17 upbm affinity estimate (log intensity, higher = more binding, comparable within an allelic series) with HOXA2 [27]; 8.1 upbm affinity estimate (log intensity, higher = more binding, comparable within an allelic series) with HOXB9 [28]; 7.69 upbm affinity estimate (log intensity, higher = more binding, comparable within an allelic series) with ALX3 [29]; 9.39 upbm affinity estimate (log intensity, higher = more binding, comparable within an allelic series) with HOXD13 [30]; 7.08 upbm affinity estimate (log intensity, higher = more binding, comparable within an allelic series) in the assay with SHOX [5]; 10 upbm affinity estimate (log intensity, higher = more binding, comparable within an allelic series) with HOXA2 [31]. Besides, the binding signal was 9.4 upbm affinity estimate (log intensity, higher = more binding, comparable within an allelic series) in the assay with HOXD13 [32]; 7.64 upbm affinity estimate (log intensity, higher = more binding, comparable within an allelic series) with ALX3 [33]; 6.92 upbm affinity estimate (log intensity, higher = more binding, comparable within an allelic series) with VAX1 [34]; 7.79 upbm affinity estimate (log intensity, higher = more binding, comparable within an allelic series) with ALX3 [35]; 9.58 upbm affinity estimate (log intensity, higher = more binding, comparable within an allelic series) with HOXD13 [36]; 8.18 upbm affinity estimate (log intensity, higher = more binding, comparable within an allelic series) with HOXB9 [37]. Moreover, the binding signal in the assay with ALX3 [38] was 7.77 upbm affinity estimate (log intensity, higher = more binding, comparable within an allelic series); in the assay with VAX1 [39], 6.93 upbm affinity estimate (log intensity, higher = more binding, comparable within an allelic series); with HOXA2 [40], 10.4 upbm affinity estimate (log intensity, higher = more binding, comparable within an allelic series); in the assay with HOXA7 [41], 8.45 upbm affinity estimate (log intensity, higher = more binding, comparable within an allelic series); with ALX3 [42], 7.71 upbm affinity estimate (log intensity, higher = more binding, comparable within an allelic series); with HOXA2 [43] it was 7.04 upbm affinity estimate (log intensity, higher = more binding, comparable within an allelic series). For the same sequence, the binding signal with VAX1 [44] was 6.78 upbm affinity estimate (log intensity, higher = more binding, comparable within an allelic series).

On to CCTCTCCG, for which the binding signal with SHOX [1] was 6.97 upbm affinity estimate (log intensity, higher = more binding, comparable within an allelic series); in the assay with SIX6 [9], 8.93 upbm affinity estimate (log intensity, higher = more binding, comparable within an allelic series); with SIX6 [10], 8.82 upbm affinity estimate (log intensity, higher = more binding, comparable within an allelic series); with HOXA7 [25], 8.27 upbm affinity estimate (log intensity, higher = more binding, comparable within an allelic series); with SIX6 [11], 8.83 upbm affinity estimate (log intensity, higher = more binding, comparable within an allelic series); with SIX6 [12], 8.87 upbm affinity estimate (log intensity, higher = more binding, comparable within an allelic series). For the same sequence, the binding signal with SIX6 [13] was 8.89 upbm affinity estimate (log intensity, higher = more binding, comparable within an allelic series); with SIX6 [14], 8.93 upbm affinity estimate (log intensity, higher = more binding, comparable within an allelic series); with SIX6 [15], 8.91 upbm affinity estimate (log intensity, higher = more binding, comparable within an allelic series); in the assay with SIX6 [16] it was 8.85 upbm affinity estimate (log intensity, higher = more binding, comparable within an allelic series); with SIX6 [17] it was 8.89 upbm affinity estimate (log intensity, higher = more binding, comparable within an allelic series); with ALX3 [29] it was 7.63 upbm affinity estimate (log intensity, higher = more binding, comparable within an allelic series). In addition, the binding signal was 9.4 upbm affinity estimate (log intensity, higher = more binding, comparable within an allelic series) in the assay with HOXD13 [30]; 8.98 upbm affinity estimate (log intensity, higher = more binding, comparable within an allelic series) with SIX6 [18]; 7.06 upbm affinity estimate (log intensity, higher = more binding, comparable within an allelic series) with SHOX [5]; 9.42 upbm affinity estimate (log intensity, higher = more binding, comparable within an allelic series) with HOXD13 [32]; 8.9 upbm affinity estimate (log intensity, higher = more binding, comparable within an allelic series) with SIX6 [19]; 7.51 upbm affinity estimate (log intensity, higher = more binding, comparable within an allelic series) with ALX3 [33]. Besides, the binding signal was 8.77 upbm affinity estimate (log intensity, higher = more binding, comparable within an allelic series) with SIX6 [20]; 7.69 upbm affinity estimate (log intensity, higher = more binding, comparable within an allelic series) in the assay with ALX3 [35]; 8.86 upbm affinity estimate (log intensity, higher = more binding, comparable within an allelic series) with SIX6 [21]; 9.42 upbm affinity estimate (log intensity, higher = more binding, comparable within an allelic series) in the assay with HOXD13 [36]; 7.6 upbm affinity estimate (log intensity, higher = more binding, comparable within an allelic series) in the assay with ALX3 [38]; 8.41 upbm affinity estimate (log intensity, higher = more binding, comparable within an allelic series) in the assay with HOXA7 [41]. Further, the binding signal with ALX3 [42] was 7.61 upbm affinity estimate (log intensity, higher = more binding, comparable within an allelic series).
